# From PubChem BioAssay AID1942 (Johns Hopkins Ion Channel Center, 2009)
# Among all 2,400 compounds or so, about 580 (24%) were called active. Only a sample is shown. Values without a mark were called inactive.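 The calls were made as follows: active = activity change at or above the mean plus 3 SD of buffer wells without dofetilide, per plate; inactive = the rest.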
# Biological target: Potassium voltage-gated channel subfamily KQT member 2 (Rattus norvegicus) (UniProt O88943)
# Assay: rat KCNQ2 channel activation by compounds alone, confirmation, counter-screen for hERG block protector project, cell-based, CHO, FluxOR thallium flux (AID 1942);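 also: normalized value minus buffer-control mean plus three SD of buffer wells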
# Settings: CHO-KCNQ2 cells, FluxOR thallium flux fluorescence; at 10 µM; active compounds read high
# Chain of Potassium voltage-gated channel subfamily KQT member 2 (Rattus norvegicus) (O88943 whole entry, looked up): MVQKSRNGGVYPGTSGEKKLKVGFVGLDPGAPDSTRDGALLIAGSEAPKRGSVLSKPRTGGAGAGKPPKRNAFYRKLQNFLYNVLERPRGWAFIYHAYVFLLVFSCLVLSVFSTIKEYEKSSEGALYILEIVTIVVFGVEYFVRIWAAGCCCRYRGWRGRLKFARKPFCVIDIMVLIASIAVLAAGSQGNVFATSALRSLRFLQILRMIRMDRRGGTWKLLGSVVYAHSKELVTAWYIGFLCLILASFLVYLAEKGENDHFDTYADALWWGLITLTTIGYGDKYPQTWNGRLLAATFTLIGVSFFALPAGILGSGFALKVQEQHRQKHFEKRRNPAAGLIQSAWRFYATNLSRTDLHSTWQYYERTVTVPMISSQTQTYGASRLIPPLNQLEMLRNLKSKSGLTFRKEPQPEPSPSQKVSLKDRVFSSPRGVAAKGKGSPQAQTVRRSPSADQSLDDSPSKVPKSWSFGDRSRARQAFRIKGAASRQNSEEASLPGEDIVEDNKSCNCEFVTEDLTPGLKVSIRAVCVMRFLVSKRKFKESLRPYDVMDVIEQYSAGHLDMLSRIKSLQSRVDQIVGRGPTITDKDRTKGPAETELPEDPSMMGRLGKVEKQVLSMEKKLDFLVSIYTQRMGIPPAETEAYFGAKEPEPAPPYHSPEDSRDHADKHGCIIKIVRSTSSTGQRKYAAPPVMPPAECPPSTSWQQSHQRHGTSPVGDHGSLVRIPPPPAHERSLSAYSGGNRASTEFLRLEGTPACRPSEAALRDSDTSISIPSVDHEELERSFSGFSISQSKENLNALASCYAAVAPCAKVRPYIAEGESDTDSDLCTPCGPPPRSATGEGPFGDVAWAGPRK
row,Compound,"activity change, less the hit threshold"
1,COc1ccc(-n2ncc3c2CC(C)(C)CC3NC(=O)c2cn[nH]c2)cc1 (stereo unspecified),-22.9%
2,CCC(C)NC(=O)Cn1nc(C(F)(F)F)c2c1CCCC2 (stereo unspecified),-23.4%
3,S=c1nc(SCc2ccccc2)[nH]c2ccccc12,73.5% (active)
4,O=C(Nc1ccc(-c2csc(Nc3cccc(C(F)(F)F)c3)n2)cc1)c1ccccc1,-23.8%
5,C=CCNC(=O)COc1ccc(Oc2ccccc2)cc1,-6.4%
6,O=[N+]([O-])c1ccc(Cl)c(/C=N/Nc2nc(N3CCOCC3)nc(N3CCOCC3)n2)c1,-7.2%
7,O=C(NNC(=S)Nc1ccccc1)c1cccc(S(=O)(=O)N2CCOCC2)c1,-7.9%
8,Cc1cc(=O)[nH]c(SCC(=O)NC2CCCCC2)n1,-14.4%
9,Cc1c(C)n(CCN(C)C)c2ccc(C(=O)OCCN(C)C)cc12,-12.7%
10,Cc1ccc(-c2nc(N)s[n+]2-c2ccccc2)cc1,11.3% (active)
11,C=CCn1c(SCc2ccc(C(=O)O)cc2)nc2sc(C)c(C)c2c1=O,46.6% (active)
12,COc1cc(/C=C2/OC(=O)c3cc([N+](=O)[O-])ccc32)cc(OC)c1OC,-15.4%
13,CCOc1ccc(S(=O)(=O)N2CCN(Cc3ccc4c(c3)OCO4)CC2)cc1C,-28.7%
14,CC1c2nc3ccccc3n2C(CC(=O)NCCCN2CCOCC2)C(=O)N1Cc1ccccc1 (stereo unspecified),-19.4%
15,O=C(NC(=S)N1CCN(c2ccccc2)CC1)c1c(F)cccc1F,-2.6%
16,CC[C@@H](C(=O)[C@@H](C)[C@@H](O)[C@H](C)CCc1ccc(C)c(O)c1C(=O)O)[C@H]1O[C@](CC)([C@H]2CC[C@](O)(CC)[C@H](C)O2)C[C@@H]1C,155% (active)
17,Cc1cc(=O)[nH]c(N/N=C2/CCCC/C2=C\c2ccccc2)n1,-11.4%
18,CC(C)Nc1nc(SCC(N)=O)nc(N2CCOCC2)n1,-13.5%
19,Cc1ccccc1Cn1c(O)c(N=NC(=S)Nc2ccccc2F)c2ccccc21,-20.7%
20,S=c1[nH]c2ccc(Cl)cc2s1,101% (active)
21,Cc1ccnc(N2CCC(C(=O)Nc3ccc(Oc4ccccc4)cc3)CC2)n1,-22%
22,CC(=O)n1nc(-c2ccncc2)nc1SCC(=O)Nc1cccc(Cl)c1,-21.7%
23,Cc1cc(C)cc(NC(=O)CSc2nnc(CN3CCOCC3)n2C)c1,27.2% (active)
24,O=C(NCc1ccc(Cl)cc1)C1CCN(S(=O)(=O)c2cccc3nonc23)CC1,-10%

row,Compound,"activity change, less the hit threshold"
1,COc1ccccc1-n1c(CCC(=O)O)ccc1-c1ccccc1,-13.3%
2,COc1ccc(NC(=S)NC(=O)c2ccc(Br)o2)cc1,11.8% (active)
3,CCc1ccc(/C=C/C(=O)c2cc(Br)ccc(=O)c2O)cc1,-8.6%
4,O=C(NC(=S)NCc1ccccc1)c1ccc(Br)o1,70.4% (active)
5,C/C(Cl)=C\Cn1c(O)c(N=NC(N)=S)c2cc(Br)ccc21,16.1% (active)
6,O=C(O)Cc1ccc(NC(=O)C2CC=CCC2C(=O)O)cc1 (stereo unspecified),-17.7%
7,Cc1cccc(NC(=S)NC(=O)c2ccc(Br)o2)c1,46.1% (active)
8,NC(=O)Cn1c2[n+](c3ccccc31)CC(O)CS2 (stereo unspecified),-19.2%
9,C/C(=N/NC(=O)c1ccncc1)c1ccc2c(c1)OCO2,-22.1%
10,C=CCOc1ccccc1/C=c1\sc2nc(=O)c(C)nn2c1=O,-17.3%
11,Cc1onc(-c2ccccc2)c1C(=O)NC(=S)Nc1sc2c(c1C#N)CCCC2,-12.6%
12,COc1ccc(NC(=O)c2cn(-c3ccccc3)nc2-c2ccncc2)cc1,-9.7%
13,Cc1ccc(C)n1-n1c(C)nc2scc(-c3ccccc3)c2c1=O,-30.9%
14,O=C(CCn1c(=S)[nH]c2cc3c(cc2c1=O)OCO3)NCc1ccc(Cl)cc1,-10.2%
15,O=C(c1n[nH]c2c1CCCC2)n1ccnc1,-12.7%
16,NC(=O)c1cccnc1Nc1cccc([N+](=O)[O-])c1,-14.1%
17,O=C(Nc1ccc(Cl)c(Cl)c1)Nc1nnc(CSc2ccccc2)s1,-5.4%
18,CC(=O)Nc1ccccc1C(=O)C(=O)Nc1ccccc1,-23.5%
19,Cc1cc(=O)oc2c3c(cc(OCC(=O)N[C@@H](Cc4ccccc4)C(=O)O)c12)OC(C)(C)CC3,-6.7%
20,Cc1cc(-c2ccccc2)[nH]c(=O)c1S(=O)(=O)c1ccccc1,-13%
21,CC12CCC3(CO)COC(c4ccccc4O1)C2C3 (stereo unspecified),-21.5%
22,CCN(/N=C/c1ccc(Cl)cc1)c1cc(=O)n(C)c(=O)[nH]1,-19%
23,Cc1ccc(OC(=O)c2ccc(Br)o2)cc1,46.8% (active)
24,Cc1ccc(C(=O)NNc2cc(N3CCCC3)nc(N3CCCC3)n2)cc1,16.1% (active)

row,Compound,"activity change, less the hit threshold"
1,O=C(NC(=S)N1CCc2ccccc21)c1ccccc1Br,105% (active)
2,C=CCn1c(SCC(N)=O)nc2scc(-c3ccc(C)o3)c2c1=O,1.7% (active)
3,Oc1c(N=Nc2ccccn2)ccc2ccccc12,7.7% (active)
4,CCOc1ccc(C(=O)N/N=C/c2cc([N+](=O)[O-])cs2)cc1,-17.4%
5,COC(=O)c1ccc(NC(=S)NC(=O)c2c(-c3ccccc3)noc2C)cc1,-19.6%
6,CC(C)(C)c1ccc(C(=O)CC(=O)c2cc(Cl)ccc2O)cc1,-11.6%
7,Nc1ncnc(NC2CCS(=O)(=O)C2)c1[N+](=O)[O-] (stereo unspecified),-11.2%
8,CCOC(=O)C1=C(Cc2ccc(C)cc2)C(=O)c2ccccc2C1=O,-0.5%
9,Cc1ccc(NC(=O)CN2C(=O)S/C(=C/c3ccc(-c4cc(C(=O)O)ccc4C)o3)C2=O)cc1C,-24.7%
10,CC(C)(C)c1ccc(C(=O)NC(=S)Nc2nc3c(s2)CCCC3)cc1,10% (active)
11,CCOC(=O)c1c(C)oc2cc(Br)c(OC)cc12,-14.7%
12,Cc1ccc(C(=O)NNC(=S)NC(=O)c2ccc(Cl)cc2)cc1,-28.7%
13,CC(C)CN(C(=O)COC(=O)CNC(=O)c1ccccc1F)c1c(N)n(Cc2ccccc2)c(=O)[nH]c1=O,-7.7%
14,CCOC(=O)c1c(SCC(=O)Nc2nc(C)cs2)nc(=O)[nH]c1C,-17.9%
15,COc1ccc(NC(=O)c2onc(C)c2Cl)cc1,-22.4%
16,Cc1onc(-c2ccccc2Cl)c1C(=O)NC(=S)Nc1ccc(C(C)C)cc1,-9%
17,CC(C)N(Cc1ccccc1)C(=S)NC(=O)C1(C)CC1(Cl)Cl (stereo unspecified),32.4% (active)
18,CCC1CCCCN1C(=S)NC(=O)c1cccs1 (stereo unspecified),-4.1%
19,CON/C=N/C(=S)Nc1ncc(C(F)(F)F)cc1Cl,29.7% (active)
20,COC(=O)C1CN(C(=O)COc2ccc(C)c(C)c2)c2ccccc2O1 (stereo unspecified),-18.1%
21,O=C1N(CN2CCN(Cc3ccccc3)CC2)c2ccccc2C12OCCCO2,-12.5%
22,Cc1ccc2[nH]cc(CCNC(=O)/C=C/c3ccco3)c2c1,-22.5%
23,O=c1c(C(c2ccc(O)cc2)c2c(O)nc3n(c2=O)CCS3)c(O)nc2n1CCS2,-11.7%
24,CCOC(=O)Cn1cc(C=O)c2ccccc21,-12.9%

row,Compound,"activity change, less the hit threshold"
1,CC1(C)Cc2c(sc3[nH]c(=S)n(Cc4ccccc4)c(=O)c23)CO1,11.3% (active)
2,Cc1ccc(CN2CCN(CC(=O)NC(C)c3ccc4c(c3)OCCO4)C2=O)cc1 (stereo unspecified),16.9% (active)
3,O=c1c(O)c(-c2cccs2)oc2ccccc12,95.3% (active)
4,O=C(Nc1ncc(Br)s1)C(Cc1ccccc1)n1cccc1 (stereo unspecified),-5.9%
5,COc1cccc(C=NCC(C)N=Cc2cccc(OC)c2O)c1O (stereo unspecified),-2.9%
6,CC(C)C(O)(C#CCN1CCCC1)c1ccccc1 (stereo unspecified),-11.8%
7,COc1cccc2sc(Nc3nnc(-c4ccccc4Cl)o3)nc12,9.4% (active)
8,COc1ccccc1Cn1c(=S)[nH]c2ccc(Br)cc2c1=O,-7.4%
9,Cc1nnc(C)n1/N=C/c1cc(Br)cc(Br)c1O,17.8% (active)
10,CCCCN(C(=O)CC1CCCC1)c1c(N)n(CC(C)C)c(=O)[nH]c1=O,-9.9%
11,CCOC(=O)c1sc2nc(C)nc(SCC(=O)N(C)C3CCS(=O)(=O)C3)c2c1C (stereo unspecified),-0.6%
12,COc1ccc(NC(=O)c2ccc(NC3=NC4CS(=O)(=O)CC4S3)cc2)cc1 (stereo unspecified),-19.9%
13,CC1=NN(c2ccccc2)C(=O)C1C(=O)c1ccc(Cl)cc1 (stereo unspecified),-0.6%
14,CC(C)(C)NC(=O)C(=O)NNC(=O)c1ccccc1,-9.7%
15,COc1cc(CCC(=O)NNC(=O)c2ccc(C)cc2)cc(OC)c1OC,-8.9%
16,CC(C)=CCCC1=CCC2C(=O)NNC(=O)C2C1 (stereo unspecified),-15.8%
17,O=c1[nH]c(=O)n(CCc2ccc(F)cc2)c(O)c1C=NCc1ccc2c(c1)OCO2,-22.5%
18,CN(C)/C=C/C(=O)c1ccc(Cl)cc1Cl,-15.1%
19,CCOC(=O)c1[nH]cnc1C(=O)Nc1ccc([N+](=O)[O-])cc1,-11.7%
20,CCN1C(=O)[C@H]2[C@@H](c3ccc(-c4ccc(OC)cc4)cc3)N[C@@](C)(C(=O)OC)[C@H]2C1=O,-17.6%
21,O=C(NC(=S)Nc1ccccc1N1CCCC1)c1ccco1,11.2% (active)
22,COc1ccc(NC(=S)NC(=O)c2csnn2)cc1,52.2% (active)
23,O=C(NC(=S)NCc1ccc(-c2nc3ccccc3s2)cc1)c1ccco1,-16%
24,COc1cc2c(cc1OC)CN(C(=O)c1ccc3nc[nH]c3c1)CC2,-2.1%
